TbPYK inhibitor = qHTS of Trypanosoma Brucei Inhibitors. pyruvate kinase (Trypanosoma brucei), Q57TT1. TbPYK enzyme, Kinase-Glo Plus ATP luminescence, 45 min. Potency, µM (highest dose often 76.8 µM), inactives show at the highest dose activity, negative = inhibition, hits mostly inhibitors. 410,000 compounds, 0.12% hits; also: potency is read from the fitted curve at half-maximal effect; % is scaled to controls: 0 for no effect and ±100 for the full control effect; nearly all actives have a fitted effect of over 50% in size
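Activity of T. brucei pyruvate kinase was followed by Kinase-Glo Plus luminescence after the enzyme reacted 45 min at room temperature with 130 uM ADP (final) and substrate. Test compounds were added before ADP at multiple concentrations.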
FBPA Giardia inh = qHTS Assay for Inhibitors of Fructose-1,6-bisphosphate Aldolase from Giardia Lamblia. purified Giardia FBPA. Potency, µM (series often up to 59.6 µM), without a hit: at the top dose activity, negative = inhibition, most hits filed as inhibitors. 290,000 compounds, 0.71% hits. AID 2451, 2010; also: potency is read from the fitted curve at half-maximal effect; % is scaled to controls: 0 for no effect and ±100 for the full control effect; nearly all actives have a fitted effect of over 55% in size
Target sequence (A8B2U2 whole entry, looked up): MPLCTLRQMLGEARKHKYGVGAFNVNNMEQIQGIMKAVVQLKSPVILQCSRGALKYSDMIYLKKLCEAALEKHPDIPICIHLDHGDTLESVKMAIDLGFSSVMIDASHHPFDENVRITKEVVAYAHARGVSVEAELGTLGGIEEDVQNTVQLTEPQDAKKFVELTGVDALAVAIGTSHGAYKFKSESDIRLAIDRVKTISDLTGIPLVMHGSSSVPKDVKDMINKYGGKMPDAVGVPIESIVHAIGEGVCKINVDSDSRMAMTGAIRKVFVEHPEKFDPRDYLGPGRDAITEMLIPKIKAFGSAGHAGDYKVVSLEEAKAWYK
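Giardia FBPA (40 nM reagent) was preincubated 10 min at RT with compound (up to 57.5 uM final), then substrate plus GAPDH/TPI/NAD/arsenate coupling system with diaphorase/resazurin was added; resorufin fluorescence (525/598 nm) was read after 20 min.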
LmPK inh = qHTS Assay for Inhibitors of Leishmania Mexicana Pyruvate Kinase (LmPK). Q27686. purified LmPK, Kinase-Glo ATP luminescence, 1 h. Potency, µM (series often up to 57.5 µM), inactives show top-dose activity change, negative = inhibition, hits mostly inhibitors. 290,000 compounds, 0.37% hits. AID 1721, 2009; also: potency is read from the fitted curve at half-maximal effect; % is scaled to controls: 0 for no effect and ±100 for the full control effect
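Purified LmPK (0.1 nM) with 0.5 mM PEP and 0.1 mM ADP in imidazole buffer pH 7.2 with MgCl2/KCl, 1 h at room temperature. ATP formed was read by luciferase luminescence and normalized to no-enzyme and uninhibited controls.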
Cycloheximide cs = Cycloheximide Counterscreen for Small Molecule Inhibitors of Shiga Toxin. cell reporter, cycloheximide protein synthesis inhibition counterscreen. max response, %. 300,000 compounds, 12% hits. AID 2314, 2010; in the data active = max response mostly above about 13%, no sharp cut-off; inactive = mostly below about 14%; also: read at 38.3 µM for the half of the compounds with a filed dose; 0% is about no effect
Shiga toxin inh = A qHTS for Small Molecule Inhibitors of Shiga Toxin | inhibition, % at 38.7 µM | Vero cells, Shiga toxin protein synthesis inhibition reporter | 290,000 compounds, 9.2% hits; in the data active = inhibition mostly above about 28%, no sharp cut-off; inactive = mostly below about 43%; also: 0% is about no effect
RE007 growth inh = qHTS Assay for Inhibitors of the HIV-1 protein Vpr; S. pombe RE007 Vpr strain, BacTiter-Glo ATP luminescence, 24 h; Potency, µM (series often up to 92.2 µM), for the others: top-dose activity change, negative = less growth, actives largely listed as inhibitors; 360,000 compounds, 0.21% hits; AID 651644, 2012; active = well fitted falling curve with a large enough effect; inconclusive = small, poorly fitted or top-dose-only effect; inactive = no such curve, though single readings can be large or run the other way; also: potency is read from the fitted curve at half-maximal effect; % is scaled to controls: 0 for no effect and ±100 for the full control effect; nearly all actives have a fitted effect of over 50% in size
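Fission yeast RE007 carrying one integrated HIV-1 vpr copy, seeded at OD 0.01 in PMG+AL medium with 23 nL pinned compound. Grown 24 h at 30 degrees; viability read by BacTiter-Glo luminescence after 5 min.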
An asterisk follows results filed as active. Shown is part of a subset that was picked to be rich in hits. Unless noted, calls follow the shape of the dose curve; as a rule, active = well fitted curve in the direction sought with a large enough effect; inconclusive = small, poorly fitted or top-dose-only effect, or another doubt; inactive = no such curve, though single readings can be large; an effect the other way counts as inactive or inconclusive.

For CCOc1ccc(S(=O)(=O)Nc2cccc(C)c2)c2cccnc12 the results were TbPYK inhibitor 7.8%, FBPA Giardia inh 4.8%, LmPK inh 0.9%, Cycloheximide cs -3.8, Shiga toxin inh 17.8 and RE007 growth inh -11.7%.
Cc1ccsc1/C=C1\CCc2ccccc2C1=O was read as TbPYK inhibitor inconclusive, FBPA Giardia inh -3.5%, LmPK inh inconclusive, Cycloheximide cs 40.8*, Shiga toxin inh 25.7 and RE007 growth inh 12.6µM*.
NC(=O)C1CCCN(C(=S)Nc2ccccc2)C1 (stereo not drawn) was read as TbPYK inhibitor -12.8%, FBPA Giardia inh -9.1%, LmPK inh -0.1%, Cycloheximide cs -3.0, Shiga toxin inh -9.9 and RE007 growth inh -1.6%.
For C/C(Cn1nc([N+](=O)[O-])cc1C)=N\NC(=O)c1ccc(C(C)(C)C)cc1 the results were TbPYK inhibitor 2.9%, FBPA Giardia inh -11.7%, LmPK inh 15.9%, Cycloheximide cs -2.8, Shiga toxin inh -6.8 and RE007 growth inh 11.1%.
`Cc1ccc(COc2ccc(Br)cc2/C=N/O)cc1` gave TbPYK inhibitor -2.7%, FBPA Giardia inh 3.1%, LmPK inh 3.0%, Cycloheximide cs 30.6*, Shiga toxin inh 58.0 and RE007 growth inh 31.6µM*.
Cc1ccc(Nc2ncc(C(=O)N3CCN(c4ccc(F)cc4)CC3)c3ccccc23)cc1Cl was read as TbPYK inhibitor 1.4%.
`CC(=O)c1cccc(NC(=O)CCC2CCCC2)c1` gave TbPYK inhibitor 2.4%, FBPA Giardia inh -6.0%, LmPK inh 6.8%, Cycloheximide cs 25.4*, Shiga toxin inh inactive and RE007 growth inh 3.5%.
COc1ccc(-c2nc(CSc3nncn4c3cc3sccc34)c(C)o2)cc1OC was read as TbPYK inhibitor 2.6%.
For Clc1ncccc1-c1nc2ccccc2s1 the results were TbPYK inhibitor 2.6%, FBPA Giardia inh 2.4%, LmPK inh 3.6%, Cycloheximide cs 34.4*, Shiga toxin inh 105.9* and RE007 growth inh 2.0%.
CCN(CC)Cc1cc(O)c(CN(CC)CC)cc1O was read as TbPYK inhibitor 10µM*, FBPA Giardia inh 5.61µM*, LmPK inh -5.5%, Cycloheximide cs -1.1, Shiga toxin inh -6.0 and RE007 growth inh -2.9%.
Cc1cccc(C(=O)n2c(=S)nc3cc(C)ccn32)c1 was read as TbPYK inhibitor -5.8%, FBPA Giardia inh 4.8%, LmPK inh 11.2µM*, Cycloheximide cs 46.0*, Shiga toxin inh 125.5* and RE007 growth inh -13.3%.
Screening CCCCNC(=O)C1(C)CCN1C(=O)c1cc(-c2cccs2)oc1C (stereo not drawn) returned TbPYK inhibitor -10.8% and RE007 growth inh -4.4%.
Screening CCOc1ccc2nc(NC(=O)NC3CCCCC3)sc2c1 returned TbPYK inhibitor -1.3%, FBPA Giardia inh -5.0%, LmPK inh -2.4%, Cycloheximide cs 0.6, Shiga toxin inh -9.8 and RE007 growth inh 2.2%.
`CC(C)(O)C#Cc1ccc(C(=O)Nc2ccc3c(c2)OCO3)s1` gave TbPYK inhibitor -5.7%, FBPA Giardia inh -2.1%, LmPK inh 4.9%, Cycloheximide cs 58.2*, Shiga toxin inh 106.7* and RE007 growth inh 8.9%.
O=C(CC(=O)c1cc(Cl)ccc1O)c1ccccc1 was read as TbPYK inhibitor 2.8%, FBPA Giardia inh -28.0%, LmPK inh 3.8%, Cycloheximide cs 55.0*, Shiga toxin inh 74.0* and RE007 growth inh inconclusive.
Screening O=C1c2ccccc2C(=O)N1CCSc1ccccc1 returned TbPYK inhibitor 3.3%, FBPA Giardia inh -0.3%, LmPK inh -4.3%, Cycloheximide cs 34.3*, Shiga toxin inh 60.8 and RE007 growth inh -15.6%.
Screening Cc1nc(-c2ccc(C(=O)N3CCCC3)cc2)cs1 returned TbPYK inhibitor inconclusive, FBPA Giardia inh 3.6%, LmPK inh inconclusive, Cycloheximide cs 36.8*, Shiga toxin inh 131.6* and RE007 growth inh -9.4%.
For COCCN(C(=S)Nc1ccc(C)cc1C)C(C)c1ccco1 (stereo not drawn) the results were TbPYK inhibitor -14.2%, FBPA Giardia inh -10.6%, LmPK inh 2.7%, Cycloheximide cs 19.2*, Shiga toxin inh 15.1 and RE007 growth inh 2.5%.
